Among the test systems are NCI-H23 lung; NCI-H226 lung; NCI-H322M lung; HOP-62 NSCLC; NCI-H460 lung; HOP-92 NSCLC; NCI-H522 lung; A549/ATCC NSCLC; 786-0 renal; COLO 205 colon.
Common to all, as to assay: NCI-60 one-dose screen, 48 h (100 = growth as untreated, 0 = no growth, -100 = all killed)
Common to all, as to settings: 10 µM unless noted

The panel holds about 83,000 compounds, 20% with a hit somewhere; the sample as a whole holds those more often.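 Treatment: one concentration, 48 hours, 96-well format. Scoring: percent growth, with anything below 10 considered active.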 A number with no mark means an inactive call. The source made the active and inactive calls.

For the compound `C=C1C(=O)O[C@H]2[C@H]1CC/C(COC(=O)NCc1cc(OC)cc(OC)c1)=C\CC[C@@]1(C)O[C@@H]21`, the growth was 20.8% in the assay on NCI-H23 lung; 13.2% in the assay with NCI-H226 lung; 73.4% in the assay on NCI-H322M lung; 44.9% in the assay with HOP-62 NSCLC; 34.9% in the assay with NCI-H460 lung; -21.6% (active) in the assay on HOP-92 NSCLC. Moreover, the growth was -52.7% (active) with NCI-H522 lung, 51.2% with A549/ATCC NSCLC, -37.7% (active) in the assay with 786-0 renal and -64.9% (active) in the assay on COLO 205 colon.
As for `COc1ccc(OC)c(/C=C2\Oc3cc(OCCN4CCCC4)ccc3C2=O)c1`, the growth in the assay with NCI-H23 lung was 87.7%; with NCI-H226 lung, 104%; in the assay on NCI-H322M lung, 97.4%; in the assay with HOP-62 NSCLC it was 87.2%; in the assay with NCI-H460 lung, 99.1%; in the assay with HOP-92 NSCLC, 92.3%. The growth with NCI-H522 lung was 103%; in the assay on A549/ATCC NSCLC it was 103%; with 786-0 renal, 93.9%; with COLO 205 colon, 97.9%.
As for `O=c1[nH]c(CN2CCN(c3ccccc3F)CC2)nc2sc3c(c12)CCC3`, the growth in the assay with NCI-H23 lung was 105%; with NCI-H226 lung it was 102%; in the assay with NCI-H322M lung, 98.9%; in the assay on HOP-62 NSCLC, 92.4%; in the assay on NCI-H460 lung, 123%; in the assay on HOP-92 NSCLC, 89%. For the same compound, the growth in the assay with NCI-H522 lung was 98.7%; in the assay on A549/ATCC NSCLC it was 110%; in the assay with 786-0 renal, 95.8%; with COLO 205 colon, 91.9%.
As to `Cc1nc(Nc2cccnc2)sc1C(=O)/C=C/c1ccc(Cl)cc1`, the growth is 92.8% in the assay with NCI-H23 lung; 62.5% in the assay on NCI-H226 lung; 32.1% in the assay on NCI-H322M lung; 15.6% in the assay on HOP-62 NSCLC; 70.6% in the assay on NCI-H460 lung; 92% with HOP-92 NSCLC. Also, the growth was 44.7% with NCI-H522 lung, 26.5% in the assay with A549/ATCC NSCLC, 12.3% with 786-0 renal and 43.8% with COLO 205 colon.
For `O=[N+]([O-])c1c(S(=O)(=O)O)cc2cc(S(=O)(=O)O)ccc2c1[N+](=O)[O-]`, the growth in the assay with NCI-H23 lung was 90.6%; in the assay with NCI-H226 lung, 108%; in the assay on NCI-H322M lung, 92.6%; with HOP-62 NSCLC, 109%; with NCI-H460 lung, 105%; with HOP-92 NSCLC, 103%. Moreover, the growth was 86.1% with NCI-H522 lung, 98.9% with A549/ATCC NSCLC, 103% in the assay on 786-0 renal and 117% in the assay with COLO 205 colon.
Take `COc1cc(CCn2nnc3c(Nc4ccc(N5CCOCC5)cc4)ncnc32)cc(OC)c1`: the growth in the assay with NCI-H23 lung was 95.1%; in the assay on NCI-H226 lung it was 90.7%; with NCI-H322M lung it was 111%; with HOP-62 NSCLC, 104%; in the assay with NCI-H460 lung, 98.4%; in the assay on HOP-92 NSCLC, 47.3%. The growth with NCI-H522 lung is 88.5%; in the assay with A549/ATCC NSCLC, 98.1%; in the assay on 786-0 renal, 107%; in the assay on COLO 205 colon it was 94.9%.
For the compound `CCN1C(=O)N(CC)C2Nn3c(s/c(=C\c4cccc(F)c4)c3=O)=NC21` (stereo not given), the growth in the assay with NCI-H23 lung was 62.7%; in the assay on NCI-H226 lung, 96.1%; in the assay on NCI-H322M lung it was 96.6%; in the assay with HOP-62 NSCLC, 68.1%; in the assay on NCI-H460 lung it was 53.9%; with HOP-92 NSCLC, 49.1%. For the same compound, the growth was 64.4% in the assay on NCI-H522 lung, 72.5% with A549/ATCC NSCLC, 77.5% with 786-0 renal and 70.7% with COLO 205 colon.
Turning to `COc1cc2c(cc1OC)C1(C)N(CC2)C(=O)OC1(C)C` (stereo not given), the growth with NCI-H23 lung is 110%; with NCI-H226 lung it was 92.8%; with NCI-H322M lung, 101%; in the assay on HOP-62 NSCLC it was 111%; with NCI-H460 lung, 101%; in the assay on HOP-92 NSCLC, 101%. Moreover, the growth with NCI-H522 lung is 100%; in the assay with A549/ATCC NSCLC it was 102%; in the assay on 786-0 renal, 102%; in the assay on COLO 205 colon, 120%.
As to `O=C1CCCCC=C1C[N+](=O)[O-]`, the growth in the assay on NCI-H23 lung was 91.5%; with NCI-H226 lung it was 86.3%; with NCI-H322M lung, 105%; with HOP-62 NSCLC, 107%; in the assay on NCI-H460 lung it was 102%; with HOP-92 NSCLC, 90%. Besides, the growth in the assay on NCI-H522 lung is -12.3% (active); in the assay on A549/ATCC NSCLC it was 121%; in the assay with 786-0 renal, 102%; in the assay on COLO 205 colon it was 43%.
Regarding `COc1cccc(C2CC(=O)Nc3c2c(C)nn3-c2nc3ccccc3[nH]2)c1OC` (stereo not given), the growth in the assay on NCI-H23 lung is 50.5%; in the assay on NCI-H226 lung, 55.1%; in the assay on NCI-H322M lung it was 60%; with HOP-62 NSCLC, 57.4%; with NCI-H460 lung, 50.2%; in the assay on HOP-92 NSCLC it was 85.4%. The growth is 87.8% in the assay with NCI-H522 lung, 34.4% in the assay with A549/ATCC NSCLC, 91.7% with 786-0 renal and 98.1% with COLO 205 colon.
As for `Nc1cccc2c1CN(C1CCC(=O)NC1=O)C2=O` (stereo not given), the growth in the assay with NCI-H23 lung was 99.4%; in the assay with NCI-H226 lung, 108%; in the assay on NCI-H322M lung it was 111%; in the assay with HOP-62 NSCLC, 106%; in the assay on NCI-H460 lung it was 102%; in the assay on HOP-92 NSCLC, 22.6%. The growth is 56% in the assay with NCI-H522 lung, 106% in the assay on A549/ATCC NSCLC, 107% with 786-0 renal and 111% with COLO 205 colon.
For `COc1ncc(-c2ccc3ncnc(Nc4cccc(Cl)c4)c3c2)cc1N(S(C)(=O)=O)S(C)(=O)=O`, the growth with NCI-H23 lung was 71.5%; in the assay on NCI-H226 lung, 64.5%; in the assay with NCI-H322M lung it was 17.4%; in the assay on HOP-62 NSCLC, 79.1%; in the assay with NCI-H460 lung, 62.3%; with HOP-92 NSCLC, 7.62% (active). The growth is 52.2% in the assay with NCI-H522 lung, 47.9% with A549/ATCC NSCLC, 79.5% in the assay with 786-0 renal and 77.1% with COLO 205 colon.
As for `O=C(CCl)NCCNc1nccc(Nc2ccc(S(=O)(=O)Nc3ccccn3)cc2)n1`, the growth in the assay with NCI-H23 lung was 22.6%; in the assay on NCI-H226 lung, 48%; with NCI-H322M lung, 56.5%; with HOP-62 NSCLC, 26%; in the assay with NCI-H460 lung, 2.9% (active); in the assay with HOP-92 NSCLC it was 31.2%. For the same compound, the growth with NCI-H522 lung is -63.9% (active); in the assay on A549/ATCC NSCLC it was 56.8%; in the assay on 786-0 renal, -34.5% (active); in the assay with COLO 205 colon, 61.1%.
As for `CC/C=C\C/C=C\C[C@H](O)C/C=C1/C(=O)C=C[C@H]1C/C=C\CCC(=O)OC`, the growth is 54.3% [8.25 µM] in the assay on NCI-H23 lung; 69.9% [8.25 µM] in the assay with NCI-H226 lung; 90.2% [8.25 µM] in the assay with NCI-H322M lung; 37.6% [8.25 µM] with HOP-62 NSCLC; 90.2% [8.25 µM] in the assay with NCI-H460 lung; 58.6% [8.25 µM] with HOP-92 NSCLC. In addition, the growth with NCI-H522 lung is -30.8% [8.25 µM] (active); with A549/ATCC NSCLC it was 53.4% [8.25 µM]; in the assay on 786-0 renal, 44.7% [8.25 µM]; in the assay with COLO 205 colon it was 0.861% [8.25 µM] (active).

The values above are taken from PubChem BioAssay (NCI).
